HT1080 IDH1KD tx – qHTS for induction of synthetic lethality in tumor cells producing 2HG: qHTS for the HT-1080-IDH1KD cell line. HT-1080 IDH1 knockdown viability, ATP luminescence, 48 h. Potency, µM (series often up to 46.1 µM), for inactives: top-dose activity, negative = toxicity, usual class: cytotoxic. hit rate 2% among 360,000. AID 686971, 2013;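 further: potency means the concentration at half of the fitted maximal effect; 0% = DMSO wells and -100% = cell-free medium wells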
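After a 2 h attachment period, IDH1KD HT-1080 cells took pin-transferred compound for 48 h at 37 °C; ATP-based luminescence after 10 min room-temperature reagent incubation reported viability.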
TDP1 cell noCPT – qHTS for Inhibitors of human tyrosyl-DNA phosphodiesterase 1 (TDP1): qHTS in cells in absence of CPT. DT40 Tdp1-/- hTDP1 cells, no CPT, ATP luminescence, 48 h. Potency, µM (titrated, usually from 46.2 µM), for inactives: at the top dose activity change, negative = growth inhibition, actives largely listed as inhibitors. hit rate 15% among 420,000; further: potency means the concentration at half of the fitted maximal effect; nearly all actives have a fitted effect of over 55% in size
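Luminescent ATP content (CellTiter-Glo) served as the growth readout. Knockout chicken DT40 cells expressing human TDP1 were exposed to compounds without camptothecin for a minimum 48 hr at 37 °C.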
ELG1 repair inh – qHTS screen for small molecules that inhibit ELG1-dependent DNA repair in human embryonic kidney (HEK293T) cells expressing luciferase-tagged ELG1; HEK293T ELG1-luciferase reporter, luminescence, 16 h; DNA damage induced by 5-fluorouridine; Potency, µM (titrated, usually from 46.1 µM), without a hit: at the top dose activity change, negative = inhibition, usual class: inhibitors; hit rate 2.3% among 330,000; AID 504467, 2011; further: potency means the concentration at half of the fitted maximal effect; nearly all actives have a fitted effect of over 55% in size
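Step one: seed 2,000 cells per well. Step two: pin-transfer compound or DMSO alongside 5-fluorouridine. Step three: incubate 16 hr, 37 °C, 5% CO2. Step four: add ONE-Glo, wait 30 min, read luminescence.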
IL-1B inflam inh – qHTS for Inhibitors of Inflammasome Signaling: IL-1-beta AlphaLISA Primary Screen. activity change, % at 57.5 µM. hit rate 4.7% among 360,000. THP-1 LPS/ATP IL-1B secretion, AlphaLISA, 16 h; stronger effect = lower value; in the data active means activity change below about -50%; inconclusive means mostly about -30% to -49%
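Secreted IL-1B measured by AlphaLISA bead assay after 16 h compound exposure of THP-1 cells; compounds (final up to 57.5 uM) added 1 h before LPS (250 ng/mL) and ATP (1.25 mM) stimulation; lower signal means less secretion.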
HT1080NT lethal – qHTS for induction of synthetic lethality in tumor cells producing 2HG: qHTS for the HT-1080-NT fibrosarcoma cell line. HT-1080-NT fibrosarcoma viability, CellTiter-Glo ATP luminescence, 48 h. Potency, µM (doses to about 46.1 µM), for inactives: top-dose activity, negative = less viability, actives largely listed as cytotoxic. hit rate 1.6% among 360,000. AID 686970, 2013;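 further: NT is the 2HG producing partner of a matched IDH1 knockdown line; potency means the concentration at half of the fitted maximal effect; 0% = DMSO-treated cells and -100% = media-only wells without cells; nearly all actives have a fitted effect of over 55% in size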
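Toxicity toward the 2HG-producing NT line was scored as %Activity, normalised to DMSO and no-cell wells, from CellTiter-Glo luminescence after 48 hours' treatment.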
DT40 TDP1 CPT – qHTS for Inhibitors of human tyrosyl-DNA phosphodiesterase 1 (TDP1): qHTS in cells in presence of CPT; chicken DT40 Tdp1-/-;hTDP1 cells + 20 nM CPT, ATP luminescence, 48 h; Potency, µM (series often up to 46.2 µM), inactives show top-dose activity change, negative = growth inhibition, usual class: inhibitors; hit rate 12% among 420,000; further: potency means the concentration at half of the fitted maximal effect; nearly all actives have a fitted effect of over 55% in size
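Chicken DT40 Tdp1-/- cells stably complemented with human TDP1 were seeded at 400 cells/well in medium containing 20 nM camptothecin, exposed to pin-transferred compounds, and grown at 37 °C for at least 48 hr. Viability was read as ATP luminescence.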
ELG1 FLuc counter – qHTS screen for small molecules that inhibit ELG1-dependent DNA repair: Hit Confirmation in Cell-Based Luciferin Assay | shares compounds with ELG1 repair inh | cell-free firefly luciferase luminescence counter-screen, ViewLux | Potency, µM (top dose mostly 46.1 µM), without a hit: at the highest dose activity change, negative = inhibition, actives largely listed as inhibitors | hit rate 3% among 350 | AID 624247, 2012; further: potency means the concentration at half of the fitted maximal effect
ELG1 Luc conf – HTS assay for small molecules that inhibit ELG1-dependent DNA repair in human embryonic kidney (HEK293T) cells expressing luciferase-tagged ELG1: Hit Confirmation; HEK293T ELG1-luciferase levels, luminescence; cells co-treated with 5-fluorouridine; shares compounds with ELG1 repair inh; Potency, µM (series often up to 46.1 µM), inactives show top-dose activity change, negative = inhibition, actives largely listed as inhibitors; AID 624248, 2012; hit rate 68% among 670; further: potency means the concentration at half of the fitted maximal effect; nearly all actives have a fitted effect of over 55% in size
ELG1-Luc MMS – inhibits ELG1-dependent repair under MMS stimulation in HEK293T cells | shares compounds with ELG1 repair inh | HEK293T luciferase-tagged ELG1 level, MMS stimulated | Potency, µM (titrated, usually from 46.1 µM), inactives show top-dose activity change, negative = inhibition, usual class: inhibitors | hit rate 53% among 670 | AID 624249; further: potency means the concentration at half of the fitted maximal effect; nearly all actives have a fitted effect of over 60% in size
ELG1 5-FU – qHTS screen for small molecules that inhibit ELG1-dependent DNA repair: Hit Confirmation with 5FU Viability; shares compounds with ELG1 repair inh; cell viability with 5-FU, ELG1-dependent repair; Potency, µM (top dose mostly 46.1 µM), without a hit: at the highest dose activity change, negative = viability loss, usual class: cytotoxic; 670 tested, under 10 active; AID 624250, 2012;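 further: ELG1-luc HEK293T cells cotreated with 5-fluorouridine at 10 µM final; potency means the concentration at half of the fitted maximal effect; viability measured 16 h after compound addition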
ELG1 MMS cell – qHTS screen for small molecules that inhibit ELG1-dependent DNA repair: Hit Confirmation with MMS Viability. AID 624251, 2012. hit rate 33% among 670. Cell viability with MMS, ELG1-dependent DNA repair. Potency, µM (top dose mostly 46.1 µM), for inactives: at the highest dose activity change, negative = viability loss, usual class: cytotoxic. shares compounds with ELG1 repair inh;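 further: ELG1-luc HEK293T cells co-treated with 10 µM MMS; potency means the concentration at half of the fitted maximal effect; viability read 16 h after compound addition; nearly all actives have a fitted effect of over 60% in size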
ELG1 unstim viab – qHTS screen for small molecules that inhibit ELG1-dependent DNA repair: Hit Confirmation with Unstimulated Viability Assay; cell viability counter-screen, unstimulated, luminescence; hit rate 8% among 900; Potency, µM (titrated, usually from 45.9 µM), for inactives: top-dose activity change, negative = loss of viability, actives largely listed as cytotoxic; shares compounds with ELG1 repair inh;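 further: potency means the concentration at half of the fitted maximal effect; compound exposure lasted 16 hours before reading; nearly all actives have a fitted effect of over 55% in size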
FLuc enzyme – qHTS screen for small molecules that inhibit ELG1-dependent DNA repair: Hit Confirmation in Biochemical Luciferin Assay; Potency, µM (series often up to 57.5 µM), inactives show top-dose activity, negative = inhibition, most hits filed as inhibitors; shares compounds with ELG1 repair inh; hit rate 10% among 350; purified firefly luciferase, luminescence counter-screen; further: potency means the concentration at half of the fitted maximal effect
Starred values were filed as active, the others as inactive; ? = inconclusive; · = not tested or not shown. Sampled rows, rich in hits. Any-hit rate of the full collection: about 19%. Unless noted, the call rests on the fitted dose curve; in most records, active means well fitted curve in the direction sought with a large enough effect; inconclusive means small, poorly fitted or top-dose-only effect, or another doubt; inactive means no such curve, though single readings can be large; an effect the other way counts as inactive or inconclusive. Unless noted, on the % scale 0 is the no-effect control and ±100 the full control effect.

SMILES	HT1080 IDH1KD tx	TDP1 cell noCPT	ELG1 repair inh	IL-1B inflam inh	HT1080NT lethal	DT40 TDP1 CPT	ELG1 FLuc counter	ELG1 Luc conf	ELG1-Luc MMS	ELG1 5-FU	ELG1 MMS cell	ELG1 unstim viab	FLuc enzyme
COC(=O)C1=C(c2c(C)noc2C)C[C@@H]2CC[C@H]1N2C(=O)NC1CCCCC1	3.7%	0.4%	16.3%	31.3	0.0%	13.4%	·	·	·	·	·	·	·
COC1C(O)C(C)O[C@H](OC2CC[C@@]3(C=O)C4CC[C@]5(C)C(C6=CC(=O)OC6)CC[C@@]5(O)C4CC[C@@H]3C2)C1O (some centres undefined)	·	0.366µM*	·	·	·	0.651µM*	?	0.177µM*	0.0706µM*	0.25µM*	0.158µM*	0.0445µM*	?
CC(C)N1C(=O)NC(=O)C2(Cc3cc([N+](=O)[O-])ccc3N(C)C2c2ccccc2)C1=O (centres undefined)	-10.7%	?	?	-24.0	-12.9%	?	·	·	·	·	·	·	·
O=[N+]([O-])O[C@H]1CO[C@H]2[C@@H]1OC[C@H]2O[N+](=O)[O-]	-6.6%	9.2%	8.0%	6.4	15.0%	0.9%	·	·	·	·	·	·	·
CC1OC(O[C@@H]2C(O)CC(O[C@@H]3C(O)C[C@@H](OC4CC[C@]5(C)[C@H](CC[C@H]6[C@@H]5CC[C@]5(C)C(C7=CC(=O)OC7)C(O)C[C@@]65O)C4)OC3C)OC2C)CC(O)C1O (some centres undefined)	·	-14.0%	·	·	·	0.3%	·	0.56µM*	0.315µM*	?	0.499µM*	0.199µM*	·
CC12CCC(=O)C=C1CCC1C2CCC2(C)C(O)(C(=O)CO)CCC12O (centres undefined)	16.8%	-20.7%	·	-7.7	9.4%	0.2%	·	·	·	·	·	·	·
COC1C(O)C(C)O[C@@H](OC2CC[C@@]3(C)C4CC[C@]5(C)C(C6=CC(=O)OC6)CC[C@@]5(O)C4CC[C@@H]3C2)C1O (some centres undefined)	·	0.651µM*	·	·	·	1.03µM*	?	0.0997µM*	0.0629µM*	?	0.141µM*	0.05µM*	-6.0%

Assay outcomes from PubChem.
